Among the data in PubChem BioAssay (NCATS) are Potency values, retold here.

Inconclusive results are not listed. Where a call stands in place of a potency, no number is given. Calls of active or inactive are those of the source. Calls follow the shape of the dose curve; as a rule, active = well fitted curve in the direction sought with a large enough effect; inconclusive = small, poorly fitted or top-dose-only effect, or another doubt; inactive = no such curve, though single readings can be large; an effect the other way counts as inactive or inconclusive.
Potency is read from the fitted curve at half-maximal effect.

In the first assay the target is Rap guanine nucleotide exchange factor 3 (Homo sapiens) (UniProt O95398). As to the kind of experiment: Confirmatory qHTS for antagonist of cAMP-regulated guanine nucleotide exchange factor 3 (EPAC1) (AID 1645880). Also: nearly all actives have a fitted effect of over 55% in size. Particulars: EPAC1 Rap1B-BODIPY-GDP exchange, fluorescence; activity, negative = inhibition: at 115 µM (top of the series). Put shortly: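 Released BODIPY-GDP fluoresces less than Rap1-bound BODIPY-GDP; the signal is followed at 480/540 nm at 5-min intervals over 30 min, after 5 min at room temperature. Reactions contain 100 nM EPAC1, 250 nM RAP1B-BODIPY-GDP and 50 uM GDP; results are normalized to ATA and DMSO.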
Rap guanine nucleotide exchange factor 3 (Homo sapiens), sequence (O95398 whole entry, looked up): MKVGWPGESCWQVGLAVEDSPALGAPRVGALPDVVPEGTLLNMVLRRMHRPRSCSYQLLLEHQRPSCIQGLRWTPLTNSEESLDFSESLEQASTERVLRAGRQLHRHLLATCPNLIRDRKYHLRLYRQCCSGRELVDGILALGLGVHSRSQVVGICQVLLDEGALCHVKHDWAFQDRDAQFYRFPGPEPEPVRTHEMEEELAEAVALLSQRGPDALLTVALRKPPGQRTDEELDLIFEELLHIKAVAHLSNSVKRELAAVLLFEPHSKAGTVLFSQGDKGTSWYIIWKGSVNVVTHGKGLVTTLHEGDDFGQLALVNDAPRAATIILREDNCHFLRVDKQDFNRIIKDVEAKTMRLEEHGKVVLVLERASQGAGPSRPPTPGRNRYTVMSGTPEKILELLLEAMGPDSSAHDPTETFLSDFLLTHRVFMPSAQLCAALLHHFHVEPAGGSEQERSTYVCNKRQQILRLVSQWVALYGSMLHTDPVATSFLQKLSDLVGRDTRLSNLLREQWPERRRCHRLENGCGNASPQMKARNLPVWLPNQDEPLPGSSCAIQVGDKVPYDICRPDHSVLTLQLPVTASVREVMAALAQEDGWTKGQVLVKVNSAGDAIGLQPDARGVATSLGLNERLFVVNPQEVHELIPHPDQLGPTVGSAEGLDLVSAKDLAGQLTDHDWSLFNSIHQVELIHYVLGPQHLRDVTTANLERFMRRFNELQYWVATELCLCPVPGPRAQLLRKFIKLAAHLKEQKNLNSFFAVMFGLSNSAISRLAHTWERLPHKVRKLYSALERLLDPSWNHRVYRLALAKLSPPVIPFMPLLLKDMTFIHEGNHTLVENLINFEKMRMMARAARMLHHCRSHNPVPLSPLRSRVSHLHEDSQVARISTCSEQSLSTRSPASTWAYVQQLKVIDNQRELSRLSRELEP
In general terms: Quantitative high-throughput screening tests each substance at several concentrations.
As for `CN(C)c1ccc(C2C=C(c3ccc(Cl)cc3OC(F)F)Nc3ncnn32)cc1` (stereo not given), the Potency entry is “inactive”.

Take `O=C1/C(=C/C=C/c2ccccc2)Oc2c1ccc(O)c2CN1CCN(CCO)CC1`: the Potency result was “inactive”. For `COC(=O)c1ccc2nc(-c3ccc(F)cc3)c(Cc3ccccc3)n2c1`, the Potency result was “inactive”. On the same count and under the same terms, in the case of `O=S(=O)(NCC(c1ccco1)N1CCc2ccccc21)c1ccccc1` (stereo not given) it was “inactive”.

As for `Cc1cc2nc3c(=O)n(C)c(=O)n(C)c3nc2cc1N=CN(C)C`, the Potency result is “inactive”.

For `Cc1cccc(C(C)C)c1-n1nnnc1-c1ccccc1`, the Potency entry was “inactive”.

Regarding `COC(=O)c1cc(C(=O)c2ccc(Cl)cc2)n2c(=O)/c(=C\N(C)C)sc12`, the Potency entry was “inactive”.

Turning to `O=C(N/N=C/c1cc(Cl)cc([N+](=O)[O-])c1O)NC12CC3CC(CC(C3)C1)C2`, the Potency is 10.7 µM (active). The same measure, in the same setting: in the case of `O=C(c1cccs1)N(Cc1cccnc1)c1nc2c(Cl)cccc2s1` it was “inactive”; in that of `Cc1ccc(S(=O)(=O)N2[C@@H](c3ccc(C(C)(C)C)cc3)C(C(=O)O)=CC[C@H]2c2ccc(Cl)cc2)cc1`, 33.8 µM (active); in that of `COc1ccc(OC)c(/C=C/c2nc3ccccc3nc2C)c1`, “inactive”. The same measure, in the same setting: in the case of `CCOc1ccc2c(ccc(/C=C/c3cc(C)c4cccnc4c3O)[n+]2C)c1` it was 60.1 µM (active). Still for that read-out and setting: the entry for `COc1ccc(N2C(=O)CSC2c2ccccc2F)c(OC)c1` (stereo not given) is “inactive”. As to `Cn1c(=O)c(C#N)c(-c2ccc(F)cc2)c2cc(C(=O)c3cc(Cl)cc(Cl)c3O)cnc21`, the Potency entry was “inactive”. The same measure, in the same setting: in the case of `CC(C)(C)C1CCc2c(sc(NC(=O)CCC(=O)O)c2C(=O)Nc2ccccc2C(F)(F)F)C1` (stereo not given) it was 42.6 µM (active); in that of `CCOC(=O)C1CCCN(c2c(C(=O)c3ccccc3)cnc3ccc(OC)cc23)C1` (stereo not given), “inactive”; in that of `COc1cc2cc3c4c(cc(OC)c(OC)c4c2cc1OC)CCN3C`, “inactive”. Take `CC(NC(=O)/C(C#N)=C/c1ccc(N2CCOCC2)cc1)c1ccccc1` (stereo not given): the Potency entry is “inactive”.

On to `CC(/C=C/c1ccc(N(C)C)cc1)=N\N=C1\NC(=O)CC(C(=O)Nc2ccccc2)S1` (stereo not given), for which the Potency result is “inactive”. Regarding `CCN1CCN(Cc2c(O)ccc3c2O/C(=C\C=C\c2ccccc2OC)C3=O)CC1`, the Potency entry was “inactive”. Regarding `COc1ccc(-c2ncccc2OC(=O)C23CC4CC(CC(C4)C2)C3)cc1OC`, the Potency result was “inactive”. Same read-out and setting: the entry for `Cc1ccc2cccc(OC(=O)c3c(F)cccc3Cl)c2n1` is “inactive”; for `CCOC(=O)C1Oc2ccccc2C(c2ccc(C)cc2)=C1C(=O)OC` (stereo not given) it is “inactive”; for `O=C(CSc1nc2ccccc2o1)NCc1ccc2c(c1)OCO2` it is “inactive”. Same read-out and setting: in the case of `CN(C)c1ccc(/C=C(\C#N)C(=O)c2ccccc2)cc1` it was “inactive”; in that of `Cc1cccc(NCc2cccc3ccccc23)n1`, “inactive”; in that of `COc1ccccc1C(=O)NNC(=O)CCCN1C(=O)/C(=C/c2cccs2)SC1=S`, “inactive”. Same read-out and setting: in the case of `O=c1[nH]c2ccccc2nc1/C=C(\O)c1cccs1` it was “inactive”; in that of `CC1CCN(c2ccc3c(c2)S(=O)(=O)c2cccc(C(=O)NCc4cccc(F)c4)c2C3=O)CC1`, “inactive”; in that of `Cc1ccc(S(=O)(=O)N2[C@@H](c3ccc(C(C)(C)C)cc3)C(C(=O)O)=CC[C@H]2c2cccc(Cl)c2)cc1`, 47.8 µM (active).

On to `COc1cccc(-n2c(SCC(=O)Nc3ccc(F)cc3F)nc3c([nH]c4ccccc43)c2=O)c1`, for which the Potency result is “inactive”. For the compound `COc1ccc(N2C(=O)[C@H]3CCC=C[C@H]3[C@@H]2c2ccccc2Br)cc1`, the Potency result was “inactive”. The same measure, in the same setting: the figure for `O=C(O)c1cc(Nc2cc(Cl)c3nonc3c2[N+](=O)[O-])ccc1O` is 9.53 µM (active); for `O=C1c2cccc3c(N4CCCCC4)ccc(c23)C(=O)N1c1ccccc1O` it is “inactive”. Same read-out and setting: in the case of `COc1ccc(OC)c(NC(=S)N2c3ccccc3CC2C)c1` (stereo not given) it was “inactive”; in that of `Fc1cc(F)cc(-c2c(-c3ccccc3)ncc3ccc(F)cc23)c1`, “inactive”.

On to `CNC(=O)N(C1=NCC(C)(C)S1)c1ccc(F)c(Cl)c1`, for which the Potency result was “inactive”. On the same count and under the same terms, in the case of `COC(=O)c1ccc2nc(-c3ccccc3)c(Cc3cccc(F)c3)n2c1` it was “inactive”. Still for that read-out and setting: the figure for `O=C1OC(c2ccccc2)(c2cc(Br)c(O)c(Br)c2)c2ccccc21` (stereo not given) is 84.9 µM (active).

The next assay shares this target. Description: Confirmatory qHTS for agonist of cAMP-regulated guanine nucleotide exchange factor 3 (EPAC1) (AID 1645881). Also: nearly all actives have a fitted effect of over 75% in size. Particulars: EPAC1 Rap1B BODIPY-GDP exchange fluorescence; series mostly up to 154 µM.
For the compound `COC(=O)c1ccc2nc(-c3ccc(F)cc3)c(Cc3ccccc3)n2c1`, the Potency entry was “inactive”. For the compound `Cc1cc2nc3c(=O)n(C)c(=O)n(C)c3nc2cc1N=CN(C)C`, the Potency is 50.1 µM (active). On the same count and under the same terms, the entry for `Cc1ccc(S(=O)(=O)N2[C@@H](c3ccc(C(C)(C)C)cc3)C(C(=O)O)=CC[C@H]2c2ccc(Cl)cc2)cc1` is “inactive”. Same read-out and setting: in the case of `COc1ccc(N2C(=O)CSC2c2ccccc2F)c(OC)c1` (stereo not given) it was “inactive”; in that of `COc1cc2cc3c4c(cc(OC)c(OC)c4c2cc1OC)CCN3C`, “inactive”; in that of `CCOC(=O)C1Oc2ccccc2C(c2ccc(C)cc2)=C1C(=O)OC` (stereo not given), “inactive”.

Turning to `Cc1ccc(S(=O)(=O)N2[C@@H](c3ccc(C(C)(C)C)cc3)C(C(=O)O)=CC[C@H]2c2cccc(Cl)c2)cc1`, the Potency entry was “inactive”. Same read-out and setting: in the case of `COc1ccc(N2C(=O)[C@H]3CCC=C[C@H]3[C@@H]2c2ccccc2Br)cc1` it was “inactive”. Same read-out and setting: the entry for `O=C(O)c1cc(Nc2cc(Cl)c3nonc3c2[N+](=O)[O-])ccc1O` is “inactive”. Still for that read-out and setting: the entry for `Fc1cc(F)cc(-c2c(-c3ccccc3)ncc3ccc(F)cc23)c1` is “inactive”; for `O=C1OC(c2ccccc2)(c2cc(Br)c(O)c(Br)c2)c2ccccc21` (stereo not given) it is “inactive”.
